This note sets out measurements from PubChem BioAssay.

A number with no mark means an inactive call. Activity calls are given as the source filed them.

The nature of the experiment: basal CRE-LacZ reporter activity in PC12 – cell-based, unstimulated, primary screen (AID 1145). The note with it: no forskolin, luminescence, 4.5 h, higher = more signal, called active from +8 up or from −8 down.
As to `CN(C)C(=O)[C@@]1(Cc2ccccc2)COC(c2ccc(OCCCO)cc2)=N1`, the z-score is 1.74.
In the case of `CO[C@H]1O[C@H](CO)[C@@H](OC(=O)CCc2ccccc2)[C@H](OC(=O)c2cc3ccccc3[nH]2)[C@H]1OC(=O)c1cc2ccccc2[nH]1` it was -1.28.
Regarding `CN1C(=O)C2C=CC(C(O)c3cc(C(F)(F)F)cc(C(F)(F)F)c3)N(Nc3ccccc3)C2C1=O` (stereo unspecified), the z-score is 0.626.
In the case of `COCCOC(=O)N1C(=O)[C@@]2(c3cc(C#CCCO)ccc31)[C@H](C(N)=O)[C@H]1C(=O)O[C@H](c3ccccc3)[C@H](c3ccccc3)N1[C@@H]2c1ccc(OCCO)cc1` it was -0.141; in that of `COCCOC(=O)N1C(=O)[C@@]2(c3cc(C#Cc4ccc(OC)cc4)ccc31)[C@H](C(=O)NC[C@H](O)c1ccccc1)[C@H]1C(=O)O[C@H](c3ccccc3)[C@H](c3ccccc3)N1[C@@H]2c1ccc(OCCO)cc1`, -1.42.
Consider `COCCOC(=O)N1C(=O)[C@@]2(c3cc(C#CCNC(N)=O)ccc31)[C@H](c1ccc(OCCO)cc1)N1[C@H](c3ccccc3)[C@H](c3ccccc3)OC(=O)[C@H]1[C@@H]2C(N)=O`, for which the z-score is 0.228.
In the case of `CC(=O)NCCCC[C@@H]1NC(=O)[C@H]2C[C@@H](C(=O)NCCCCCNC(=O)CS)[C@@H](c3cccc(OCCO)c3)N2C1=O` it was -0.13.
In the case of `O=C1O[C@H](c2ccccc2)[C@H](c2ccccc2)N2[C@H]1[C@@H](C(=O)N1CCCCCCC1)[C@]1(C(=O)Nc3ccc(C#CC4(O)CCCCCC4)cc31)[C@H]2c1ccccc1OCCO`, the z-score was 0.335.
For the molecule `COCCCNC(=O)[C@@]1(c2ccc([N+](=O)[O-])cc2)CC(=O)N(CC23CC4CC(CC(C4)C2)C3)[C@@H]1c1ccc(CO)cc1I`, the z-score was -0.825.
In the case of `COc1ccc(C#Cc2ccc3c(c2)[C@]2(C(=O)N3)[C@H](C(=O)N3CCCCCCC3)[C@H]3C(=O)O[C@H](c4ccccc4)[C@H](c4ccccc4)N3[C@@H]2c2ccc(O)cc2)cc1` it was 0.0653; in that of `C=C(/C(=C/C[C@H](OC(=O)c1ccncc1)c1cccc(OCCO)c1)c1cnc2ccccc2c1)C(C)C`, 30.3 (active).
Consider `CCCCCCCCCCC(O)C1C=CC2C(=O)N(C)C(=O)C2N1Nc1cc(OC)c(OC)c(OC)c1` (stereo unspecified), for which the z-score was 0.819.
Turning to `Nc1cc(Br)ccc1C(=O)O`, the z-score is 0.209.
With `CN(C)C(=O)[C@]1(CCS(=O)(=O)c2ccccc2)N=C(c2ccc(OCCCO)cc2)O[C@@H]1c1ccccc1`, the z-score was 1.42.
Regarding `O=C1N(CCS(=O)(=O)c2ccccc2)Cc2ccccc2[C@@H]2OC(c3ccc(OCCCO)cc3)=N[C@]12CCS(=O)(=O)c1ccccc1`, the z-score is 3.2.
For `COc1ccc([Si](C)(C)[C@H]2[C@H](CC(=O)N3Cc4ccccc4C[C@H]3CO)O[C@@]3(C(=O)N(Cc4ccc(N5C(=O)c6cccc7cccc5c67)cc4)c4ccccc43)[C@@H]2C)cc1`, the z-score was 1.04.
In the case of `COCC1=C2[C@@H](CCc3ccccc3)OB(O)C[C@@H]2[C@@H]2C(=O)N(C)C(=O)[C@@H]2C1` it was -0.871; in that of `CC(C)OC(=O)CC(=O)CC(O)c1ccc([N+](=O)[O-])cc1` (stereo unspecified), 1.03; in that of `CC(C)C(=C=CC[C@@H](O)c1cccc(OCCO)c1)C[C@@H](O)c1ccccn1`, 1.13.
With `C=CCC(OC(C)=O)[C@@H]1[C@@H](N(Cc2cccc3ccccc23)C(=O)c2cccc3ccccc23)c2cc(OCCCO)ccc2N1C(=O)c1ccc2ccccc2c1` (stereo partly specified), the z-score is -1.1.
As to `CC(=O)N1CC(C(O)C2C=CC3C(=O)NC(=O)C3N2Nc2ccc(Cl)cc2Cl)c2ccccc21` (stereo unspecified), the z-score is 1.21.
`COC(=O)[C@@]1(Cc2ccc(F)cc2)[C@H]2c3cc(C(=O)N(C)C)n(Cc4c(CO)[nH]cc(C)c4=O)c3C[C@H]2CN1C(=O)c1ccccc1`: the z-score was 0.39.
In the case of `CC(C)[C@H]1NC(=O)[C@@]23C(=O)N[C@@H](Cc4ccccc4)C2[C@H](C)[C@@]2(C)O[C@H]2C3/C=C/CCC/C=C/CNC(=O)[C@H](Cc2ccccc2)NC1=O` (stereo partly specified) it was 1.4; in that of `CCOC(=O)C[C@H]1[C@H](OC(=O)c2ccccc2-c2ccccc2)[C@@H](NC(=O)c2ccccc2)c2cc(OCCCO)ccc2N1C(=O)c1ccccc1`, 2.38.
For the molecule `COC(=O)[C@@]1(Cc2ccccc2CN=[N+]=[N-])N=C(c2ccc(OCCCO)cc2)O[C@H]1c1ccccc1`, the z-score was 2.38.
In the case of `C=C(COC)C(=O)CC[C@@H](OC(=O)c1cccnc1)c1ccccc1OCCO` it was 19.7 (active); in that of `CC1CC/C=C\[C@H]2OC34C=CCN(CCN5CCOCC5)C(=O)[C@H]3N(C(C)CO)C(=O)[C@@H]4C2C(=O)O1` (stereo partly specified), -0.0778.
`[N-]=[N+]=NCc1ccccc1[C@H]1OC(c2ccc(OCCCO)cc2)=N[C@@]1(CCS(=O)(=O)c1ccccc1)C(=O)NCc1ccccc1`: the z-score was 0.549.
Consider `COc1ccc([Si](C)(C)[C@H]2[C@H](CCO)O[C@@]3(C(=O)N(Cc4ccc(N5C(=O)c6ccccc6Oc6ccccc65)cc4)c4ccccc43)[C@@H]2C)cc1`, for which the z-score is 0.222.
Consider `O=C(NCC(O)CO)[C@@]1(CCS(=O)(=O)c2ccccc2)COC(c2ccc(OCCCO)cc2)=N1` (stereo partly specified), for which the z-score is 0.33.
Take `C=CCC(OC(C)=O)[C@@H]1[C@@H](N(Cc2cccc3ccccc23)C(=O)Cc2ccc(F)cc2)c2cc(OCCCO)ccc2N1C(=O)c1ccc(-c2ccccc2)cc1` (stereo partly specified): the z-score was 1.44.
`C=CCNC(=O)[C@@H]1[C@H]2C(=O)O[C@H](c3ccccc3)[C@H](c3ccccc3)N2[C@H](c2ccc(O)cc2)[C@@]12C(=O)N(C(=O)OCCOC)c1ccc(C#CCCO)cc12`: the z-score is -0.337.
In the case of `C=CCNC(=O)[C@@H]1[C@H]2C(=O)O[C@H](c3ccccc3)[C@H](c3ccccc3)N2[C@H](c2ccc(OCCO)cc2)[C@@]12C(=O)N(C(=O)OCCOC)c1ccc(C#CCCO)cc12`, the z-score was -0.375.
In the case of `C=CCOC(=O)[C@H]1[C@@H]2C(=O)O[C@@H](c3ccccc3)[C@@H](c3ccccc3)N2[C@@H](c2ccc(OCCOC(=O)[C@H]3C[C@H]4C(=O)N[C@@H](CCCCNC(C)=O)C(=O)N4[C@H]3c3cccc(OCCO)c3)cc2)[C@]12C(=O)Nc1ccc(I)cc12` it was 0.557; in that of `COCCOC(=O)N1C(=O)[C@@]2(c3cc(C#CC4=CCCCC4)ccc31)[C@H](c1ccc(O)cc1)N1[C@H](c3ccccc3)[C@H](c3ccccc3)OC(=O)[C@H]1[C@@H]2C(=O)NC[C@H](O)c1ccccc1`, -0.815; in that of `CN1C(=O)C2C=CC(C(O)c3ccc(I)cc3)N(Nc3ccccc3)C2C1=O` (stereo unspecified), 1.77.
